From PubChem BioAssay
ER stress death: ER stress cell death inhibition; CSM14.1 thapsigargin ER stress survival, ATP luminescence; 48,000 tested, 0.33% active; relative survival (cellular ATP), % at 15 µg/mL (by protocol);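 active means survival measured by cellular ATP above 50% at 15 µg/ml in the first screen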;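 further: cell death triggered by about 15 µM thapsigargin; ATP read 24 h after thapsigargin was added; plate controls were thapsigargin with DMSO for no effect and DMSO without thapsigargin for full effect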
* marks the source's active call; other numbers are inactive results. The full list was thinned out, with hits kept by preference.

SMILES	ER stress death
COc1ccccc1CNC(=O)c1ccc(F)cc1	100*
CCOc1ccc(Nc2nc(-c3c(C)nc4cc(C)ccn34)cs2)cc1	96*
COc1ccc(CCN=CC2=C(O)CC(c3ccccc3)CC2=O)cc1OC (centres undefined)	8
Cc1ccc(/C=N/NC(=O)C(=O)NC(C)(C)C)cc1	9
COc1cccc(CN2CCN(C(=O)c3cccc(F)c3)CC2)c1OC	7
O=C1CC(c2ccccc2)CC2=C1C(c1ccc(O)cc1)Nc1ccc(C(=O)c3ccccc3)cc1N2 (centres undefined)	106*
COc1cc(NC(=O)[C@@H]2C3C=CC(C3)[C@@H]2C(=O)O)c(OC)cc1Cl (some centres undefined)	3
O=C(CC(c1ccccc1)c1ccccc1)N1CCN(Cc2ccccc2)CC1	9
O=c1c(-c2ccc(Cl)cc2)coc2c(CN3CCCCCC3)c(O)ccc12	0
COc1ccc(OCC(=O)Nc2cc(C)ccc2OC)cc1	8
COc1ccc(C2Nc3ccccc3C(=O)N2c2ccccc2)cc1COc1ccc(NC(C)=O)cc1 (centres undefined)	87*
CCN(CC)C(=O)c1ccc(CN(c2ccc(OC)cc2)S(=O)(=O)c2ccccc2)cc1	124*
Cc1c(NC(=O)c2cc([N+](=O)[O-])ccc2Cl)cccc1-c1nc2ccccc2s1	-3
CCOC(=O)c1c(C)oc2ccc(N(C(=O)c3ccncc3)S(=O)(=O)c3ccc(C)cc3)cc12	9
COc1cc(/C=C2\C(=O)NC(=O)N(c3ccc(F)cc3)C2=O)cc(I)c1O	0
CCC1CCCCN1Cc1c(O)ccc2c(=O)c(-c3ccc(Cl)cc3)coc12 (centres undefined)	7
CCOc1ccc(C(=O)Nc2cc(Cl)cc(Cl)c2)cc1Cl	6
COc1ccc(CN2CCN(C(=O)c3ccccc3OC)CC2)cc1OCc1ccccc1	17
O=C(O)CCC1NC(=S)N(c2ccccc2)C1=O (centres undefined)	11
O=C(c1ccc([N+](=O)[O-])cc1)N1CCN(Cc2ccccn2)CC1	7
COc1ccccc1CNC(=O)c1ccc(C)cc1	6
CC1CC(Nc2ccccc2)c2ccccc2N1C(=O)c1ccccc1 (centres undefined)	0
COc1ccc(C2CC(=O)C3=C(C2)Nc2ccccc2NC3c2ccc(O)cc2)cc1 (centres undefined)	2
C(#Cc1ccccc1)CN1CCN(CC#Cc2ccccc2)CC1	5
CC1(C)C(=O)N(Cc2ccccc2)c2ccccc2N1C(=O)c1ccc(Cl)cc1	4
SMILES	ER stress death
COCCNC(=O)/C(=C/c1ccc(C(C)C)cc1)NC(=O)c1ccccc1	2
O=C(N/N=C/c1ccc(O)cc1O)c1cnccn1	12
Cc1ccccc1C(=O)NNC(=O)C(C)C	29
O=C1CCCC2=C1C(c1cccs1)Nc1ccc(C(=O)c3ccccc3)cc1N2 (centres undefined)	-2
O=C(N/N=C/c1ccc(O)c([N+](=O)[O-])c1)c1cccnc1	9
O=C(NCc1cccnc1)c1nn2c(C(F)(F)F)cc(-c3cccs3)nc2c1Cl	10
C=CCc1cc(/C=C2/C(=O)NC(=O)N(c3ccc(OC)cc3)C2=O)cc(OC)c1O	4
Clc1ccc(CN2CCN(/N=C/c3ccc(Cl)c(Cl)c3)CC2)cc1	0
COc1ccc(N(Cc2ccc(C(=O)NC3CCCC3)cc2)S(=O)(=O)c2ccccc2)cc1	2
Cc1ccccc1CN1CCN(C(=O)C(c2ccccc2)c2ccccc2)CC1	97*
CCN1C(=O)/C(=C\c2cc(Br)cc([N+](=O)[O-])c2O)SC1=S	4
O=C(COc1ccc2ccccc2c1)Nc1cccc(NC(=O)c2ccc(Cl)cc2Cl)c1	50*
COc1ccc(C(=O)NCCOc2ccccc2OC)cc1OC	-3
C=CCN1C(=O)C(Cc2ccccc2)S/C1=N/N=C/c1ccccc1 (centres undefined)	3
O=C1/C(=C/c2ccc(-c3ccc([N+](=O)[O-])cc3)o2)SC(=S)N1Cc1ccco1	56*
O=C1CCCC2=C1C(c1ccc(O)cc1)Nc1ccc(C(=O)c3ccccc3)cc1N2 (centres undefined)	-4
Cc1ccccc1C(=O)N1CCN(Cc2ccccc2)CC1	-1
Cc1ccc(/C=C(\C#N)c2nc(-c3cccc(Br)c3)cs2)o1	2
COCCNC(=O)COc1ccc(Cl)cc1C	1
O=C(CC(=S)c1cccs1)c1ccncc1	61*
CCn1c2ccccc2c2cc(CN3CCN(Cc4ccc(OC)c(Br)c4)CC3)ccc21	2
COc1cc(Cl)cc(/C=N/NC(=O)/C(=C\c2ccc3c(c2)OCO3)NC(=O)c2ccccc2)c1O	5
